# In PubChem BioAssay (EPA / NIEHS):
# Several values for one entry are separate records, joined by “and”; a condition that tells them apart may be missing. Identical values can stand only once. Results filed as inconclusive are left out. Activity calls are given as the source filed them. Rule for the calls, unless noted: active = hit-call score of the fitted dose curve at least 0.9, where 1 is the maximum; inactive = score below 0.9.
# How the values were obtained:
# [1] = CCTE_Simmons_MITO_basal_resp_rate: CCTE's HepG2 Seahorse XF Respirometric Screening Assay at Basal Respiratory State, Simmons Lab (AID 2284001); details: actives raise or lower the signal
# Procedure, shortened: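 Basal-phase OCR in HepG2 cells, read at 6-min intervals across a 72-min run, with test compound injected at 125 nM–100 uM final (7 points). Fitted both directions against DMSO; three biological replicates per concentration.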
# [2] = CCTE_Simmons_MITO_max_resp_rate: CCTE's HepG2 Seahorse XF Respirometric Screening Assay at Maximal Respiratory State [uncoupled], Simmons Lab (AID 2284002); details: actives raise or lower the signal
# Procedure, shortened: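 Maximal (FCCP-uncoupled) respiration rate in HepG2, from Seahorse kinetic OCR over 72 min at 6 min cycles. Compounds at 125 nM–100 uM final, 7 points, three biological replicates; both directions fit relative to DMSO.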
# [3] = CCTE_Simmons_MITO_inhib_resp_rate: CCTE's HepG2 Seahorse XF Respirometric Screening Assay at Inhibited Respiratory State [full ETC block], Simmons Lab (AID 2284006); details: actives raise or lower the signal
# Procedure, shortened: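 This endpoint is the respiration rate remaining after rotenone/antimycin A block, in HepG2 cells on a Seahorse XF96. Chemicals spanned 125 nM–100 uM final, in three biological replicates. OCR was read every 6 minutes for 72 minutes and compared with DMSO vehicle.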
# [4] = CCTE_Simmons_MITO_viability: CellTiter-Glo Viability Assessment for CCTE's HepG2 Seahorse XF Respirometric Screening Assay [post-hoc], Simmons Lab (AID 2284007; active = hit-call score of the fitted dose curve at least 0.9, where 1 is the maximum)
# Procedure, shortened: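 Luciferase-coupled ATP read-out after the Seahorse run: HepG2 cells treated 90 minutes with test chemical, 7-point series of 125 nM–100 uM final, in triplicate biological runs. Vehicle DMSO; dichlone as positive control over 8 concentrations.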
# [5] = CCTE_Shafer_MEA_acute_spike_number: CCTE's Neural Acute Assay for Total Number of Spikes, Shafer Lab (AID 2284008);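 for AC50: curve fitted for decrease in spike count so AC50 reflects inhibitors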
# Procedure, shortened: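 Total spike count from 40 min recordings before and during compound exposure (0.03-40 uM), given as per-well percent change. Cortical cultures from rat, DIV 13 or 15, 37 C; adaptive detection threshold 8x rms noise.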
# [6] = CCTE_Shafer_MEA_acute_firing_rate_mean: CCTE's Neural Acute Assay for Mean Firing Rate, Shafer Lab (AID 2284009);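 note: analyzed for loss of signal so actives lower firing rate relative to DMSO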
# Procedure, shortened: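 Primary rat cortical neurons on 16-electrode MEA wells were exposed on DIV 13 or 15 to compound (0.03-40 uM). Spike counts per recording time, averaged over electrodes, were compared between 40-min baseline and 40-min post-exposure recordings as percent change.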
# [7] = CCTE_Harrill_HTTr_Viability_MCF7: CCTE's 6-hour Cell Viability Assessment for the High-Throughput Transcriptomics (HTTr) Platform, in MCF-7 cells cultured in DMEM + 10% fetal bovine serum, Harrill Lab (AID 2284010)
# Procedure, shortened: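 Propidium iodide exclusion, imaged by high-content analysis, gauged viability after a six-hour exposure across eight concentrations. Cells were MCF-7 grown in DMEM with 10% fetal bovine serum; fits run in both directions against DMSO.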
# [8] = CCTE_Harrill_HTTr_Apoptosis_MCF7: CCTE's 6-hour Apoptosis Assessment for the High-Throughput Transcriptomics (HTTr) Platform, in MCF-7 cells cultured in DMEM + 10% fetal bovine serum, Harrill Lab (AID 2284011)
# Procedure, shortened: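 High-content imaging of CellEvent Caspase 3/7 Green signal follows a six-hour exposure, with eight concentrations per chemical. MCF-7 cells grown in DMEM plus 10% fetal bovine serum; activity fitted in both directions against DMSO.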
# [9] = target: Nucleoli Translocation, AR (gene 367) (UniProt P10275); test: UPITT_HCI_U2OS_AR_TIF2_Nucleoli_Antagonist: University of Pittsburgh U2OS Androgen Receptor-Transcriptional Intermediary Factor 2 (AR-TIF2) Antagonism High Content Imaging Assay for Nucleoli Translocation (AID 2283997; active = hit-call score of the fitted dose curve at least 0.9, where 1 is the maximum)
# Procedure, shortened: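 Antagonism is read as loss of nucleolar AR-RFP signal relative to DHT, imaged in U2OS cells also carrying GFP-TIF2. Compounds screened at 20 uM final, 0.2% DMSO; primary actives retested in triplicate.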
# [10] = target: Nucleoli Translocation, AR (gene 367) (UniProt P10275); test: UPITT_HCI_U2OS_AR_TIF2_Nucleoli_Agonist: University of Pittsburgh U2OS Androgen Receptor-Transcriptional Intermediary Factor 2 (AR-TIF2) Agonism High Content Imaging Assay for Nucleoli Translocation (AID 2283998; active = hit-call score of the fitted dose curve at least 0.9, where 1 is the maximum)
# Procedure, shortened: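 Nucleolar translocation of AR-RFP, with TIF2-GFP coexpressed in human osteosarcoma U2OS, imaged by high-content fluorescence. Compounds tested singly at 20 uM final, confirmed in triplicate, then titrated 0.195–50 uM final; gain-of-signal relative to DMSO.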
# [11] = target: Ratio of Nucleoli Translocation and Cytoplasm, AR (gene 367) (UniProt P10275); test: UPITT_HCI_U2OS_AR_TIF2_Nucleoli_Cytoplasm_Ratio_Antagonist: University of Pittsburgh U2OS Androgen Receptor-Transcriptional Intermediary Factor 2 (AR-TIF2) Antagonism High Content Imaging Assay for Ratio of Nucleoli Translocation and Cytoplasm (AID 2283999; active = hit-call score of the fitted dose curve at least 0.9, where 1 is the maximum;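 note: antagonists lower the DHT-driven ratio of nucleolar to cytoplasmic red signal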)
# Procedure, shortened: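 High-content imaging of red fluorescence ratio, nucleoli versus cytoplasm, in U2OS expressing AR-RFP and TIF2-GFP, fitted relative to DHT. Compounds tested once at 20 uM final, then 0.195 to 50 uM final in serial dilution.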
# [12] = target: Ratio of Nucleoli Translocation and Cytoplasm, AR (gene 367) (UniProt P10275); test: UPITT_HCI_U2OS_AR_TIF2_Nucleoli_Cytoplasm_Ratio_Agonist: University of Pittsburgh U2OS Androgen Receptor-Transcriptional Intermediary Factor 2 (AR-TIF2) Agonism High Content Imaging Assay for Ratio of Nucleoli Translocation and Cytoplasm (AID 2284000; active = hit-call score of the fitted dose curve at least 0.9, where 1 is the maximum;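 note: hits raise the red nucleolar to cytoplasm ratio above vehicle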)
# Procedure, shortened: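 Compounds tested at 20 uM final in primary screen (0.2% DMSO) and 0.195-50 uM final in dose-response (0.5% DMSO). Imaging of human U2OS cells bearing RFP-AR and GFP-TIF2; endpoint is nucleoli/cytoplasm red signal ratio, positive direction relative to DMSO.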
# [13] = target: THRB (gene 7068) (UniProt P10828); test: TOX21_TRB_COA_Agonist_Followup_ratio: Tox21 Thyroid Hormone Receptor beta Agonism through Coactivator Recruitment Follow-Up Assay, Ratio (AID 2283963)
# Procedure, shortened: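 GST-TRb LBD 5.0 nM + 0.10% BSA + cpd; add fluorescein-SRC-2 200 nM / Tb anti-GST Ab 2 nM; TR-FRET ex 340, em 520:495; norm DMSO 0%, T3 100%.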
# [14] = target: Retinoic acid receptor RXR-alpha (Homo sapiens) (UniProt P19793); test: TOX21_TR_RXR_BLA_Agonist_Followup_ratio: Tox21 Thyroid Hormone Receptor beta Retinoid X Receptor alpha (RXRa) Agonism Beta-lactamase (BLA) Follow-Up Assay, Ratio (AID 2283968; active = hit-call score of the fitted dose curve at least 0.9, where 1 is the maximum)
# Procedure, shortened: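 Agonist mode: compounds given to RXRa-bla HEK293T cells at 11 concentrations, triplicate, 16 h at 37C/5% CO2. Readout is the 460:530 nm blue/green ratio after 2 h substrate loading at room temperature; DMSO baseline, 9-cis retinoic acid control.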
# [15] = TOX21_TR_RXR_BLA_Agonist_Followup_viability: Viability Assessment in the Tox21 Thyroid Hormone Receptor beta Retinoid X Receptor alpha (RXRa) Agonism Beta-lactamase (BLA) Follow-Up Assay (AID 2283970; active = hit-call score of the fitted dose curve at least 0.9, where 1 is the maximum)
# Procedure, shortened: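 CellTiter-Glo ATP luciferase read-out of cell viability, multiplexed with the beta-lactamase reporter run. RXRa-bla HEK293T cells in charcoal-stripped serum medium were exposed 16 h at 37C; data fitted both directions relative to DMSO.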
# Ratio of Nucleoli Translocation and Cytoplasm, AR (gene 367), sequence (P10275 whole entry, looked up): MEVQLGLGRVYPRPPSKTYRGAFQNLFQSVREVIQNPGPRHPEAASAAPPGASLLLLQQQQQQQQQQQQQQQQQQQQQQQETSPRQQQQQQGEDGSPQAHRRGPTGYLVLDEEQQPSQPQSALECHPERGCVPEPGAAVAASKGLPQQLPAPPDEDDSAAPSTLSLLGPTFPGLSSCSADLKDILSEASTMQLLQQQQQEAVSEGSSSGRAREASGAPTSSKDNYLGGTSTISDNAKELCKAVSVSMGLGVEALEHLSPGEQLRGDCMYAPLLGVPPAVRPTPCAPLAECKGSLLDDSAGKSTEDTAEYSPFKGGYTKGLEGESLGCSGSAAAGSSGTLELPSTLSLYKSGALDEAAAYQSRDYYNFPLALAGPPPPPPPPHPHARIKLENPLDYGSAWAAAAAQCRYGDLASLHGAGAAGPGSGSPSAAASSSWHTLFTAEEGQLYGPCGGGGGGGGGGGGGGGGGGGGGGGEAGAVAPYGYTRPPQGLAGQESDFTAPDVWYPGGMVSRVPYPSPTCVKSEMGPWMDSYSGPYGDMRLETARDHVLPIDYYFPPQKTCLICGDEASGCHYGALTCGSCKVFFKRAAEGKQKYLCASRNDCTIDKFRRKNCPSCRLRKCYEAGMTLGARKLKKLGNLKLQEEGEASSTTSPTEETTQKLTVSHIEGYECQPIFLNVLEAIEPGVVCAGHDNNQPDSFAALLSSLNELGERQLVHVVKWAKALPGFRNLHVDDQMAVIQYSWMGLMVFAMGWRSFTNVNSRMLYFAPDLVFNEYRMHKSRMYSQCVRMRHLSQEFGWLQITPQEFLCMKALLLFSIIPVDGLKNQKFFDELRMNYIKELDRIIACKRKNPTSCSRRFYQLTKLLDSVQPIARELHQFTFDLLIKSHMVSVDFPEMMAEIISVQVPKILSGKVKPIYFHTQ
# Nucleoli Translocation, AR (gene 367), sequence (P10275 whole entry, looked up): as above
# Retinoic acid receptor RXR-alpha (Homo sapiens), sequence (P19793 whole entry, looked up): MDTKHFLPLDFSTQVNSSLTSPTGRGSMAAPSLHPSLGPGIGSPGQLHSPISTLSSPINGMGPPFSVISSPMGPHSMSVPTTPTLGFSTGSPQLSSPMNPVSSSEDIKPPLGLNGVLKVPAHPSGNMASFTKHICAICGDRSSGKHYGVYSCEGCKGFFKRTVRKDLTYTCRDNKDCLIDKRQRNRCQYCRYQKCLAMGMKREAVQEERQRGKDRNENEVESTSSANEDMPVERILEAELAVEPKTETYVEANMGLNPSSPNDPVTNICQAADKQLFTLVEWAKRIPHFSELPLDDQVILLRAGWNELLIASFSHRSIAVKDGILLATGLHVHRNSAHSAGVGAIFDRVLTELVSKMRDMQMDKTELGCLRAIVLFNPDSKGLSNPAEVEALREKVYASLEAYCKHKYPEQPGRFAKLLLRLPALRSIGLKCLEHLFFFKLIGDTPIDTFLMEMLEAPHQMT
# THRB (gene 7068), sequence (P10828 whole entry, looked up, the tested form may be a part): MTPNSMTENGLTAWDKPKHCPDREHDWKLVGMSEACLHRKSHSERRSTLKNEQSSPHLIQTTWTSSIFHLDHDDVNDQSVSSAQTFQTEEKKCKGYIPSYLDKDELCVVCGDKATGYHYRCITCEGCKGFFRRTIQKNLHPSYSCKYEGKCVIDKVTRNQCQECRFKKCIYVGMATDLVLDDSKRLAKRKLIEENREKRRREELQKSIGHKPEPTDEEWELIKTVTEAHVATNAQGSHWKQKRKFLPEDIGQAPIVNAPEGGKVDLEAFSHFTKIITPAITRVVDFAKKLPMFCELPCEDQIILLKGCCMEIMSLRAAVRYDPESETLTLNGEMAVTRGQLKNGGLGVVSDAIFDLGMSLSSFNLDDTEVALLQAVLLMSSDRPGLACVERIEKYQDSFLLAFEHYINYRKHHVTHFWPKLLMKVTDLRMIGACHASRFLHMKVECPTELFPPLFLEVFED
structure (smiles),measurement,setting,value
ClC(Cl)(Cl)c1ccccc1,outcome,[1],inactive
same,outcome,[2],inactive
same,outcome,[3],inactive
same,outcome,[4],inactive
same,outcome,[5],inactive
same,outcome,[6],inactive
same,outcome,[7],inactive
same,outcome,[8],inactive
ClC(Cl)=C(c1ccc(Cl)cc1)c1ccccc1Cl,AC50,[9],50 µM (active) and 9.92 µM (active)
same,outcome,[10],inactive
same,outcome,[11],inactive
same,outcome,[12],inactive
CCC(C)(C)c1ccc(O)cc1,AC50,[1],49.9 µM (active)
same,AC50,[2],42.5 µM (active)
same,outcome,[3],inactive
same,AC50,[5],0.186 µM (active)
same,AC50,[6],0.186 µM (active)
CCOP(=S)(OCC)SCSCC,outcome,[1],inactive
same,AC50,[2],50 µM (active)
same,outcome,[3],inactive
same,outcome,[4],inactive
same,outcome,[7],inactive
same,outcome,[8],inactive
c1cc2c3c(cccc3c1)CC2,outcome,[9],inactive
same,outcome,[11],inactive
same,outcome,[12],inactive
same,outcome,[7],inactive
same,outcome,[8],inactive
CC1(C)CN=C(NN=C(/C=C/c2ccc(C(F)(F)F)cc2)/C=C/c2ccc(C(F)(F)F)cc2)NC1,AC50,[9],9.92 µM (active)
same,outcome,[10],inactive
same,outcome,[11],inactive
same,outcome,[12],inactive
same,outcome,[7],inactive
same,outcome,[8],inactive
CCNc1nc(Cl)nc(NC(C)(C)C)n1,outcome,[9],inactive
same,outcome,[10],inactive
same,outcome,[12],inactive
O=C(O)C(Cl)Cl,outcome,[13],inactive
same,outcome,[14],inactive
same,outcome,[15],inactive
same,outcome,[7],inactive
CC(Cl)(Cl)C(=O)O,outcome,[5],inactive
same,outcome,[6],inactive
COCCOCCO,outcome,[5],inactive
same,outcome,[6],inactive
same,outcome,[7],inactive
same,outcome,[8],inactive
CCOP(=S)(S)OCC,outcome,[7],inactive
same,outcome,[8],inactive
CCCCC(CC)COC(=O)c1c(Br)c(Br)c(Br)c(Br)c1C(=O)OCC(CC)CCCC (stereo not drawn),outcome,[7],inactive
CSC(C)(C)C=NO,outcome,[8],inactive
O=P(Oc1ccccc1)(Oc1ccccc1)Oc1ccccc1,outcome,[7],inactive
Cc1ccc([N+](=O)[O-])cc1C,outcome,[7],inactive
same,outcome,[8],inactive
O=C(O)C1C(C(=O)O)C2(Cl)C(Cl)=C(Cl)C1(Cl)C2(Cl)Cl (stereo not drawn),outcome,[5],inactive
same,outcome,[6],inactive
same,outcome,[8],inactive
O=C(O)CF,outcome,[8],inactive
COP(=O)(O)OC,outcome,[7],inactive
same,outcome,[8],inactive
FC(F)(F)c1ccc(Cl)cc1,outcome,[7],inactive
same,outcome,[8],inactive
c1ccc2c(c1)Nc1ccccc1S2,AC50,[5],4.42 µM (active)
same,AC50,[6],4.45 µM (active)
same,outcome,[7],inactive
Cc1c([N+](=O)[O-])cc2c(c1[N+](=O)[O-])C(C)(C)CC2(C)C,outcome,[7],inactive
same,outcome,[8],inactive
Nc1ccc(Sc2ccc(N)cc2)cc1,outcome,[7],inactive
O=[N+]([O-])c1ccc(Cl)c(Cl)c1,outcome,[7],inactive
same,outcome,[8],inactive
CCCCOCCOP(=O)(OCCOCCCC)OCCOCCCC,outcome,[7],inactive
same,outcome,[8],inactive
CCOP(=S)(OCC)SCSc1ccc(Cl)cc1,outcome,[7],inactive
CC(C)(C)OOC(C)(C)C,outcome,[8],inactive
CCOP(=S)(Oc1ccc([N+](=O)[O-])cc1)c1ccccc1 (stereo not drawn),AC50,[5],24.9 µM (active)
same,AC50,[6],25 µM (active)
same,outcome,[8],inactive
CC(O)C#N (stereo not drawn),outcome,[7],inactive
same,outcome,[8],inactive
CCOc1ccc(C(C)(C)COCc2cccc(Oc3ccccc3)c2)cc1,outcome,[5],inactive
same,outcome,[6],inactive
CCCCN(CCCC)N=O,outcome,[8],inactive
c1nc[nH]n1,outcome,[7],inactive
CCCCc1ccccc1,outcome,[7],inactive
same,outcome,[8],inactive
CCOS(=O)(=O)OCC,outcome,[7],inactive
O=NN1CCCC1,outcome,[8],inactive
Nc1cc2c3c(c1)C(c1ccccc1)=N[C@@H](NC(=O)c1cccnc1)C(=O)N3CC2,outcome,[7],inactive
same,outcome,[8],inactive
COP(=O)(CCC(=O)NCO)OC,outcome,[5],inactive
same,outcome,[6],inactive
Cc1ccc2c(c1N)C(=O)c1ccccc1C2=O,outcome,[7],inactive
same,outcome,[8],inactive
